# Reference: the supplement of paper PMC10127200
# Where a name gives a salt, the structure may show the parent alone.
# Test system: OVCAR4
# Assay: Euclidean distance of Cell Painting phenotypic profile (signed KS, 77 features) to DMSO centroid (dimensionless distance); 5 or 10 uM (library dependent); higher = stronger phenotypic change vs DMSO (phenoactivity)
# Conditions: 48 h
# Method in brief: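 Five cancer lines and a healthy fibroblast line received library compounds at 10 or 5 uM (library-dependent, 0.1% DMSO final) for 48 h. Stained cells were imaged confocally at 20X (9 fields/well). Harmony extracted 77 features, each scored as a signed Kolmogorov-Smirnov statistic against same-plate vehicle wells. Profiles were plate-position corrected, correlation-weighted and replicate-averaged at the top dose. Phenoactivity is the Euclidean distance from each profile to the median vehicle profile.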
row,SMILES,Euclidean distance
1,CCCc1nn(C)c2c(=O)[nH]c(-c3cc(S(=O)(=O)N4CCN(C)CC4)ccc3OCC)nc12 [Sildenafil Mesylate],0.995
2,Cc1cnc(Nc2ccc(N3CCN(C)CC3)cc2)nc1Nc1cccc(S(=O)(=O)NC(C)(C)C)c1,3.26
3,Cc1cc2ncc(C(=O)NCC(C)(C)NCC(=O)N3CCC[C@H]3C#N)cn2n1 [Anagliptin],1.17
4,O=C(OCc1ccccc1)c1ccccc1 [Benzyl benzoate],1.33
5,CO[C@H]1C[C@@H]2CC[C@@H](C)[C@@](O)(O2)C(=O)C(=O)N2CCCC[C@H]2C(=O)O[C@H]([C@H](C)C[C@@H]2CC[C@@H](OC(=O)C(C)(CO)CO)[C@H](OC)C2)CC(=O)[C@H](C)/C=C(\C)[C@@H](O)[C@@H](OC)C(=O)[C@H](C)C[C@H](C)/C=C/C=C/C=C/1C,2.08
6,CCS(=O)(=O)c1cccc(-c2cc(C(=O)NC3CCN(C)CC3)c(C)c3[nH]c4ncc(C)cc4c23)c1,2.17
7,NC(=O)c1ccccc1O [Salicylamide],2.3
8,CC(C(=O)O)c1ccc(C(=O)c2cccs2)cc1 (stereo not given) [Suprofen],1.01
9,CCCCCCCCCC(=O)N[C@H]1[C@H](Oc2c3cc4cc2Oc2ccc(cc2Cl)[C@@H](O[C@@H]2O[C@H](CO)[C@@H](O)[C@H](O)[C@H]2NC(C)=O)[C@@H]2NC(=O)[C@H](NC(=O)[C@@H]4NC(=O)[C@H]4NC(=O)[C@@H](Cc5ccc(c(Cl)c5)O3)NC(=O)[C@H](N)c3ccc(O)c(c3)Oc3cc(O)cc4c3)c3ccc(O)c(c3)-c3c(OC4O[C@H](CO)[C@@H](O)[C@H](O)[C@@H]4O)cc(O)cc3[C@@H](C(=O)O)NC2=O)O[C@H](CO)[C@@H](O)[C@@H]1O (stereo not given in full) [Teicoplanin],1.07
10,Cc1cccc(C)c1NC(=O)C1CCCCN1C (stereo not given) [Mepivacaine HCl],0.914
11,Cc1nc2cccc(N)c2c(=O)n1C1CCC(=O)NC1=O (stereo not given) [Avadomide(CC-122)],0.966
12,CC[C@]1(O)C[C@@H]2CN(CCc3c([nH]c4ccccc34)[C@@](C(=O)OC)(c3cc4c(cc3OC)N(C)[C@H]3[C@@](O)(C(=O)OC)[C@H](OC(C)=O)[C@]5(CC)C=CCN6CC[C@]43[C@@H]65)C2)C1 [Vinblastine sulfate],3
13,CC1(COc2ccc3c(c2)ncn3-c2ccc3cccc(N4CCC(N)CC4)c3n2)COC1,3.78
14,CCCCNc1ncc(-c2ccc(CN3CCOCC3)cn2)c(NC2CCC(O)CC2)n1 (stereo not given),0.882
15,CC(C[N+](C)(C)C)OC(N)=O (stereo not given) [Bethanechol chloride],0.949
16,CN1CCC(=C2c3ccccc3C=Cc3ccccc32)CC1 [Cyproheptadine hydrochloride],0.968
17,O=C(NCc1ccccc1)c1csc(Nc2ccncn2)n1 [Thiazovivin],1.6
18,CCC[C@@H]1C[C@@H](C(=O)N[C@@H]([C@H]2O[C@H](SC)[C@H](O)[C@@H](O)[C@H]2O)[C@H](C)Cl)N(C)C1 [Clindamycin HCl],0.755
19,Cc1ccsc1/C=C/C1=NCCCN1C [Morantel tartrate],1.21
20,CN(C)c1nc(N(C)C)nc(N(C)C)n1 [Altretamine],0.929

row,SMILES,Euclidean distance
1,c1cnc(N2CCN(Cc3ccc4c(c3)OCO4)CC2)nc1 [Piribedil],0.899
2,Fc1cc(-c2cccc3ncc(-c4cnn(C5CCNCC5)c4)nc23)cc(F)c1CN1CCOCC1,1.28
3,CN(C(=O)c1c(O)c2ccccc2n(C)c1=O)c1ccccc1 [Roquinimex],0.974
4,COc1cccc(CCc2ccccc2OCC(CN(C)C)OC(=O)CCC(=O)O)c1 (stereo not given) [Sarpogrelate hydrochloride],1.63
5,Cc1csc(-c2nnc(Nc3ccc(Oc4ncccc4-c4ccnc(N)n4)cc3)c3ccccc23)c1,3.01
6,N=C(N)NC(=O)c1nc(Cl)c(N)nc1N [Amiloride HCl],0.94
7,CCOC(=O)N1c2ccc(C(F)(F)F)cc2[C@@H](N(Cc2cc(C(F)(F)F)cc(C(F)(F)F)c2)C(=O)OC)C[C@H]1CC [Torcetrapib],1.29
8,CC(C)C(=O)Oc1ccc(CO)cc1[C@H](CCN(C(C)C)C(C)C)c1ccccc1 [Fesoterodine Fumarate],1.69
9,CC1(C)S[C@@H]2[C@H](NC(=O)[C@H](N)c3ccccc3)C(=O)N2[C@H]1C(=O)O [Ampicillin sodium],1.15
10,CCCCCOC(=O)Nc1nc(=O)n([C@@H]2O[C@H](C)[C@@H](O)[C@H]2O)cc1F [Capecitabine],1.23
11,CNC(=O)c1ccc2cc([C@@]3(O)CCn4cncc43)ccc2c1 [TAK-700 (Orteronel)],0.845
12,CC1(C)OC[C@@H](COC(=O)CCc2ccc(OC[C@@H](O)CNCCNC(=O)N3CCOCC3)cc2)O1 [Landiolol hydrochloride],1.25
13,CS(=O)(=O)c1ccc(C2=C(c3ccccc3)C(=O)OC2)cc1 [Rofecoxib],1.24
14,C=C1[C@H](CO)[C@@H](O)C[C@@H]1n1cnc2c(=O)[nH]c(N)nc21 [Entecavir],1.15
15,CO[C@H]1C[C@@H]2CC[C@@H](C)[C@@](O)(O2)C(=O)C(=O)N2CCCC[C@H]2C(=O)O[C@H]([C@H](C)C[C@@H]2CC[C@@H](O)[C@H](OC)C2)CC(=O)[C@H](C)/C=C(\C)[C@@H](O)[C@@H](OC)C(=O)[C@H](C)C[C@H](C)/C=C/C=C/C=C/1C [Rapamycin (Sirolimus)],2.1
16,c1ccc2c(c1)CCCC2C1=NCCN1 (stereo not given) [Tetryzoline],0.896
17,Nc1ccc(S(=O)(=O)Nc2cnc3ccccc3n2)cc1 [Sulfaquinoxaline sodium],0.684
18,NC(=O)N1CCC(CC(=O)N2CCC([C@H]3c4ncc(Br)cc4CCc4cc(Cl)cc(Br)c43)CC2)CC1 [Lonafarnib],1.63
19,CNC[C@H](O)c1cccc(O)c1 [Phenylephrine HCl],0.844
20,CCn1cc(C(=O)O)c(=O)c2cc(F)c(N3CCNCC3)nc21 [Enoxacin Sesquihydrate],1.19
